Experimental data reported in PubChem BioAssay (EPA / NIEHS).
Where “and” joins values, the source holds several entries; their conditions need not be identical. Equal values may be shown once. More than one record can exist for a structure, and the calls need not agree. Calls of active or inactive are those of the source. The calls were made as follows: active = hit-call score of the fitted dose curve at least 0.9, where 1 is the maximum; inactive = score below 0.9.

Key:
[1] = read-out: Transforming growth factor beta 1 (TGFb1), TGFB1 (gene 7040); assay: BSK_KF3CT_TGFb1: BioMAP Diversity Plus: KF3CT Assay for Transforming growth factor beta 1 (TGFb1) Biomarker Activity (AID 2283072); conditions: primary human keratinocytes with fibroblasts; actives raise or lower the signal
How it was run: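 Signal changes in either direction, relative to DMSO, define activity here. TGF-b1 is read by ELISA from a human keratinocyte-fibroblast co-culture 24 h post-dose.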

[2] = read-out: C-C motif chemokine 2 (Homo sapiens) (UniProt P13500); assay: BSK_KF3CT_MCP1: BioMAP Diversity Plus: KF3CT Assay for Monocyte Chemoattractant Protein 1 (MCP1/CCL2) Biomarker Activity (AID 2283073); conditions: primary human keratinocytes with fibroblasts; actives raise or lower the signal
How it was run: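 Keratinocytes and foreskin fibroblasts were co-cultured, dosed with chemical, and sampled 24 h later. MCP-1 was quantified by ELISA, and the endpoint was analyzed with bidirectional fitting using DMSO as negative control.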

[3] = read-out: Matrix Metallopeptidase 9 (MMP9), MMP9 (gene 4318); assay: BSK_KF3CT_MMP9: BioMAP Diversity Plus: KF3CT Assay for Matrix Metallopeptidase 9 (MMP9) Biomarker Activity (AID 2283074); conditions: primary human keratinocytes with fibroblasts; actives raise or lower the signal;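 as to AC50: MMP9 protein level quantified by ELISA in the co-culture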
How it was run: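 Keratinocyte plus foreskin fibroblast human primary skin co-culture was dosed with chemical and MMP-9 was quantified by ELISA 24 h later. Bidirectional curve fitting used DMSO as negative control and activity baseline.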

[4] = read-out: urokinase plasminogen activator (uPA), PLAU (gene 5328); assay: BSK_KF3CT_uPA: BioMAP Diversity Plus: KF3CT Assay for urokinase plasminogen activator (uPA) Biomarker Activity (AID 2283075); conditions: primary human keratinocytes with fibroblasts; actives raise or lower the signal
How it was run: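 Human keratinocyte plus foreskin fibroblast primary co-culture exposed to chemical for 24 h. uPA levels were quantified by ELISA, and activity was fitted bidirectionally against a DMSO negative-control baseline.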

[5] = read-out: CD40, CD40 (gene 958); assay: BSK_LPS_CD40: BioMAP Diversity Plus: LPS Assay for CD40 Biomarker Activity (AID 2283076); conditions: primary human HUVEC with PBMC; actives raise or lower the signal
How it was run: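 CD40 signal, measured by ELISA, is fitted in both directions relative to DMSO vehicle. The system is an LPS-driven human vascular primary co-culture of endothelial cells and PBMC, sampled 24 h after compound addition.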

[6] = read-out: E-selectin (Homo sapiens) (UniProt P16581); assay: BSK_LPS_Eselectin: BioMAP Diversity Plus: LPS Assay for Eselectin Biomarker Activity (AID 2283077); conditions: primary human HUVEC with PBMC; actives raise or lower the signal
How it was run: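 Signal of E-selectin, detected by ELISA, served as the endpoint; cells were umbilical vein endothelium with PBMC, read 24 h after treatment. DMSO defined baseline, and both increases and decreases were fitted.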

[7] = read-out: Interleukin-8 (IL8), CXCL8 (gene 3576); assay: BSK_LPS_IL8: BioMAP Diversity Plus: LPS Assay for Interleukin-8 (IL8) Biomarker Activity (AID 2283078); conditions: primary human HUVEC with PBMC; actives raise or lower the signal
How it was run: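 Endothelial cells and PBMC from human donors are co-cultured, treated with chemicals and LPS, then assayed for IL-8 by ELISA after 24 h. Parallel SRB staining (0.1% SRB after 10% TCA fixation, 560 nm) flags cytotoxicity.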

[8] = BSK_LPS_SRB: Viability Assessment in the BioMAP Diversity Plus: LPS Assay (AID 2283079); conditions: primary human HUVEC with PBMC;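 also: total protein by sulforhodamine B absorbance as a cytotoxicity measure; measured one day after compound addition; fitted in both directions against DMSO so loss or gain of signal counts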
How it was run: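 Overt cytotoxicity was gauged by sulforhodamine B total-protein staining in a primary human vascular endothelial and mononuclear cell co-culture 24 h post-dosing. Activity was fitted in both directions relative to DMSO.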

[9] = read-out: Monocyte Chemoattractant Protein-1 (MCP1), CCL2 (gene 6347); assay: BSK_LPS_MCP1: BioMAP Diversity Plus: LPS Assay for Monocyte Chemoattractant Protein-1 (MCP1) Biomarker Activity (AID 2283081); conditions: primary human HUVEC with PBMC; actives raise or lower the signal;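 as to AC50: secreted MCP-1 protein quantified by ELISA in culture supernatant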
How it was run: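 LPS-stimulated HUVEC/PBMC co-culture; chemical, 24 h; MCP-1 by ELISA; bidirectional fit vs DMSO; cytotoxicity via SRB (0.1% stain, 10% TCA fix, 560 nm) in parallel wells.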

[10] = BSK_LPS_PGE2: BioMAP Diversity Plus: LPS Assay for Prostaglandin E2 (PGE2) Biomarker Activity (AID 2283082); conditions: primary human HUVEC with PBMC; actives raise or lower the signal;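 as to AC50: secreted prostaglandin E2 measured by ELISA in LPS-stimulated co-culture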
How it was run: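 Endpoint derived from bidirectional curve fitting versus DMSO of ELISA-measured PGE2 in LPS-stimulated human primary vascular co-culture (HUVEC with PBMC) harvested at 24 h.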

[11] = read-out: Macrophage colony-stimulating factor (MCSF), CSF1 (gene 1435); assay: BSK_LPS_MCSF: BioMAP Diversity Plus: LPS Assay for Macrophage colony-stimulating factor (MCSF) Biomarker Activity (AID 2283083); conditions: primary human HUVEC with PBMC; actives raise or lower the signal
How it was run: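 Compound is added to a human vascular primary co-culture of umbilical vein endothelium and blood mononuclear cells. After 24 h, M-CSF is quantified by ELISA. Signal changes are fitted in both directions against DMSO.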

[12] = read-out: Tissue Factor, F3 (gene 2152); assay: BSK_LPS_TissueFactor: BioMAP Diversity Plus: LPS Assay for Tissue Factor Biomarker Activity (AID 2283084); conditions: primary human HUVEC with PBMC; actives raise or lower the signal
How it was run: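 In this co-culture system of umbilical vein endothelium with PBMC, stimulated with LPS, cell-surface CD142 is detected by ELISA at 24 h. Endpoint values derive from bidirectional fitting, DMSO serving as baseline.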

[13] = read-out: Vascular cell adhesion molecule 1 (VCAM1), VCAM1 (gene 7412); assay: BSK_LPS_VCAM1: BioMAP Diversity Plus: LPS Assay for Vascular cell adhesion molecule 1 (VCAM1) Biomarker Activity (AID 2283086); conditions: primary human HUVEC with PBMC; actives raise or lower the signal
How it was run: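 Primary human vascular co-culture (umbilical vein endothelium plus PBMC) stimulated with LPS received chemical; 24 h later VCAM-1 was read by ELISA. Overt cytotoxicity was assessed by sulforhodamine B staining of parallel cultures at the same time point.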

[14] = read-out: CD38, CD38 (gene 952); assay: BSK_SAg_CD38: BioMAP Diversity Plus: SAg Assay for CD38 Biomarker Activity (AID 2283087); conditions: primary human HUVEC with PBMC; actives raise or lower the signal
How it was run: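 Fluorescence ELISA of cell-surface CD38 served as the read-out, with either increase or decrease fitted against DMSO controls. Cells were a human umbilical vein endothelium plus PBMC co-culture under SEB/TSST-1 stimulation, measured 24 h after dosing.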

[15] = read-out: CD40, CD40 (gene 958); assay: BSK_SAg_CD40: BioMAP Diversity Plus: SAg Assay for CD40 Biomarker Activity (AID 2283088); conditions: primary human HUVEC with PBMC; actives raise or lower the signal
How it was run: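 Fluorescence ELISA read-out of CD40 from umbilical vein endothelium plus peripheral blood mononuclear cells, sampled 24 h after dosing. Values come from bidirectional curve fitting with DMSO as baseline.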

[16] = read-out: CD69, CD69 (gene 969); assay: BSK_SAg_CD69: BioMAP Diversity Plus: SAg Assay for CD69 Biomarker Activity (AID 2283089); conditions: primary human HUVEC with PBMC; actives raise or lower the signal;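 as to AC50: cell surface CD69 protein quantified by ELISA with fluorescence detection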
How it was run: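 Endothelial/PBMC co-culture; chemical added; 24 h incubation; CD69 ELISA with fluorescence detection; bidirectional fit vs DMSO.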

[17] = read-out: Monocyte Chemoattractant Protein-1 (MCP1), CCL2 (gene 6347); assay: BSK_SAg_MCP1: BioMAP Diversity Plus: SAg Assay for Monocyte Chemoattractant Protein-1 (MCP1) Biomarker Activity (AID 2283090); conditions: primary human HUVEC with PBMC; actives raise or lower the signal
How it was run: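 MCP-1 levels in the endothelial–PBMC SAg co-culture were quantified by ELISA at 24 h post-dosing; both increases and decreases versus DMSO scored. Cytotoxicity monitored by SRB total protein in parallel cultures.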

[18] = read-out: Tumor necrosis factor (Homo sapiens) (UniProt P01375); assay: BSK_LPS_TNFa: BioMAP Diversity Plus: LPS Assay for Tumour Necrosis Factor alpha (TNFa) Biomarker Activity (AID 2283085); conditions: primary human HUVEC with PBMC; actives raise or lower the signal
How it was run: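 Primary human vascular co-culture of HUVEC and PBMC; TNFa ELISA 24 h after treatment, analysed as increase or decrease relative to DMSO control.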

[19] = read-out: Interleukin-1 alpha (IL1a), IL1A (gene 3552); assay: BSK_LPS_IL1a: BioMAP Diversity Plus: LPS Assay for Interleukin-1 alpha (IL1a) Biomarker Activity (AID 2283080); conditions: primary human HUVEC with PBMC; actives raise or lower the signal
How it was run: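 Measured: IL-1 alpha via ELISA at 24 h in LPS-activated human umbilical vein endothelium–PBMC co-culture. Baseline: DMSO, bidirectional fitting.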

Measured: AC50

Chain of E-selectin (Homo sapiens) (P16581 whole entry, looked up): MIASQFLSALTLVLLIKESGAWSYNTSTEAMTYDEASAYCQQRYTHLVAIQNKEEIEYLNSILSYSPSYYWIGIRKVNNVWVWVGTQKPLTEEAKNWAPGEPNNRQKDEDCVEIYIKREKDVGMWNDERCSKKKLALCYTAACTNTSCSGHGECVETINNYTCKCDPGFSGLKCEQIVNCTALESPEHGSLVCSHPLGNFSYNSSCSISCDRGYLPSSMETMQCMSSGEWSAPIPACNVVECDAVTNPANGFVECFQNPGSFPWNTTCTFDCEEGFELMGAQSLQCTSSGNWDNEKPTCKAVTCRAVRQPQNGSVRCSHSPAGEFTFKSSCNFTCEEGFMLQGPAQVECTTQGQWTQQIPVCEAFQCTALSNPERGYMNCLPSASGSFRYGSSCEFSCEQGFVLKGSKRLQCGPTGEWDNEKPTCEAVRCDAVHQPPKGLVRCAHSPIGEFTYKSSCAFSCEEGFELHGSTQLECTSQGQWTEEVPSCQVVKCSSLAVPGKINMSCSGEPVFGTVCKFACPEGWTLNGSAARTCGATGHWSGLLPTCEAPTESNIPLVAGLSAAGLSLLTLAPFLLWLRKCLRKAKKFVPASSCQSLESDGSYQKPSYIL
Chain of Tumor necrosis factor (Homo sapiens) (P01375 whole entry, looked up): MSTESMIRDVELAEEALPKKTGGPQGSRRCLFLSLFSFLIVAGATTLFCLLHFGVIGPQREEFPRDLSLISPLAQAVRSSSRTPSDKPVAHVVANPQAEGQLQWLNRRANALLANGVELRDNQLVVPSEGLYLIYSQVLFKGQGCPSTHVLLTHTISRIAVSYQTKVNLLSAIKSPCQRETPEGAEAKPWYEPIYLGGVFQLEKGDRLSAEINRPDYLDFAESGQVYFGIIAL

O=C(Nc1ccc2[nH]ccc2c1)c1cc2cc(F)ccc2n1Cc1cccc(F)c1
active: [1] 6.88 µM | [2] 6.52 µM | [3] 4.6 µM | [4] 8.64 µM | [5] 8.35 µM | [6] 12.4 µM | [7] 10.4 µM | [8] 13.2 µM | [9] 10.4 µM | [10] 20 µM | [11] 14 µM | [12] 8.59 µM | [13] 11.9 µM | [14] 10.3 µM | [15] 8.2 µM | [16] 10.6 µM | [17] 9.29 µM

C[C@]12CCC(=O)C[C@@H]1CC[C@@H]1[C@@H]2CC[C@]2(C)[C@@H](O)CC[C@@H]12
active: [6] 28.1 µM | [8] 19.8 µM | [9] 26 µM | [11] 19 µM | [13] 29 µM | [17] 28.2 µM
not listed: [19]
inactive: all other assays above

COc1cc(-c2ccc(N)c(OC)c2)ccc1N
inactive: [1] | [2] | [3] | [4] | [5] | [6] | [7] | [9] | [11] | [12] | [13] | [14] | [15] | [16] | [17]
active: [10] 3.63 µM and 9 µM | [11] 19.2 µM | [12] 19.2 µM | [13] 23.9 µM

COP(=S)(OC)Oc1cc(Cl)c(Cl)cc1Cl
active: [1] 36.3 µM | [18] 32.6 µM
not listed: [8]
inactive: all other assays above
